Experimental data as given in PMC7862700, “An all-to-all approach to the identification of sequence-specific readers for epigenetic DNA modifications on cytosine”.

Columns and labels:
Experiment in all cases: DAPPL (digital affinity profiling via proximity ligation, sequencing); 10 mM Tris-HCl pH 7.5, 50 mM NaCl, 1 mM DTT, 4% glycerol, room temperature, 30 min; GST-TFs on glutathione beads, 16-mer random dsDNA library, 0.1% formaldehyde crosslink after washing; high values mean tight binding
[1] = target: T1, FEV (Homo sapiens, UniProt Q99581 1-238); conditions: protein: recombinant; tags: N-terminal GST; dsDNA, one strand shown
T1 sequence: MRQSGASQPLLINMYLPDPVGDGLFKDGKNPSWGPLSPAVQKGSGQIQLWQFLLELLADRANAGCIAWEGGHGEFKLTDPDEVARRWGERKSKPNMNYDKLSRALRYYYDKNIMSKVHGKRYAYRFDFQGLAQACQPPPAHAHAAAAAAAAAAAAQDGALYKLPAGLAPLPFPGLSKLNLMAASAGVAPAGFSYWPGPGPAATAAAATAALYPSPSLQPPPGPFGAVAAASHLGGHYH
In short: (§1)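 Binding signal is defined as a hexamer's read frequency for one factor over its frequency for the tag-only sample. To obtain reads, GST-fused human transcription factors were expressed in yeast, captured on glutathione beads, barcoded with DNA and pooled with that sample. Pools met 200 nmole of a 16-mer random double-stranded DNA library in Tris/NaCl/DTT/glycerol buffer for 30 min at room temperature before washing, 0.1% formaldehyde crosslinking, proximity ligation (BsaI/T4 ligase, 1 h, 37 °C), PCR and Illumina NextSeq500 sequencing.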

[2] = target: ETV5 (Homo sapiens, UniProt P41161 1-510); conditions: protein: recombinant; tags: N-terminal GST; dsDNA, one strand shown
In short: as §1

[3] = target: HSF1 (Homo sapiens, UniProt Q00613 1-529); conditions: protein: recombinant; tags: N-terminal GST; chain copies: 3; dsDNA, one strand shown
In short: as §1

[4] = target: T2, SPIC (Homo sapiens, UniProt Q8N5J4 1-248); conditions: protein: recombinant; tags: N-terminal GST; dsDNA, one strand shown
T2 sequence: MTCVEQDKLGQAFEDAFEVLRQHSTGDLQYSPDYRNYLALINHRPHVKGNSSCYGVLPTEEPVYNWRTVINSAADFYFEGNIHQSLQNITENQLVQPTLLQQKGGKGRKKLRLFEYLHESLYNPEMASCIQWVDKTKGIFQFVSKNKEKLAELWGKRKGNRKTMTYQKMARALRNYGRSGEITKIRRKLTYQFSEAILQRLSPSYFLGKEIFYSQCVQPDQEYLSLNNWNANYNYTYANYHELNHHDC
In short: as §1

[5] = target: ELF4 (Homo sapiens, UniProt Q99607 1-663); conditions: protein: recombinant; tags: N-terminal GST; dsDNA, one strand shown
In short: as §1

[6] = target: T3, ELK4 (Homo sapiens, UniProt P28324-2 1-405); conditions: protein: recombinant; tags: N-terminal GST; dsDNA, one strand shown
T3 sequence: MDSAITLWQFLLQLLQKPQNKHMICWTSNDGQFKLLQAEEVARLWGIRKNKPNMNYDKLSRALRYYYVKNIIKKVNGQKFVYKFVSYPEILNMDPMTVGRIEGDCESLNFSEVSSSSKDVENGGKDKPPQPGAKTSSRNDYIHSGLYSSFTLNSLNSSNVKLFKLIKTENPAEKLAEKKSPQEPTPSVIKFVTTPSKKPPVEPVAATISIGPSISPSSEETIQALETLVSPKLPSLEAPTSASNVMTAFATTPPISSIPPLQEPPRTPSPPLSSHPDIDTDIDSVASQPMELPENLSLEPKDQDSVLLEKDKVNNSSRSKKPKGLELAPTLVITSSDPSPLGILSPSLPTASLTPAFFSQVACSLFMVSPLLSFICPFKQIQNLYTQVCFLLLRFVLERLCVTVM
In short: as §1

[7] = target: T4, ETV2 (Homo sapiens, UniProt O00321 1-342); conditions: protein: recombinant; tags: N-terminal GST; dsDNA, one strand shown
T4 sequence: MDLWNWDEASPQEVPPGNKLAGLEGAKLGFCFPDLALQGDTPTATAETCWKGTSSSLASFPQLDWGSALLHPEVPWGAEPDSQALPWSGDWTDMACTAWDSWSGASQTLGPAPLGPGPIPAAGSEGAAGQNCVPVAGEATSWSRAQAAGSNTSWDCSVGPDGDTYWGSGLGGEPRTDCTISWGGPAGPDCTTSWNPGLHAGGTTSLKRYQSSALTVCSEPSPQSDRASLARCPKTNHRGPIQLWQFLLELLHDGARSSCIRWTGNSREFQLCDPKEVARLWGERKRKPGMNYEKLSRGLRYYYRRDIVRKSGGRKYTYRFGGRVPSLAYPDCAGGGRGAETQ
In short: as §1

[8] = target: T5, ELF3 (Homo sapiens, UniProt P78545 1-371); conditions: protein: recombinant; tags: N-terminal GST; dsDNA, one strand shown
T5 sequence: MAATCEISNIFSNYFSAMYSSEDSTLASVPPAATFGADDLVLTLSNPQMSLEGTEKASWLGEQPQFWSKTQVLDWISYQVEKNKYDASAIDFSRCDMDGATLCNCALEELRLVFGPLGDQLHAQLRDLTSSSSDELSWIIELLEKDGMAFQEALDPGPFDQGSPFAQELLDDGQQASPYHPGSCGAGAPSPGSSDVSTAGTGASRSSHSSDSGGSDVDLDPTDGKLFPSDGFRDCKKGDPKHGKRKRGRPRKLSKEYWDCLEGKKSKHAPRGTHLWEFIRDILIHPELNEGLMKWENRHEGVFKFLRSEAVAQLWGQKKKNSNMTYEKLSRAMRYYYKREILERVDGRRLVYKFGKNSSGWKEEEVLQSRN
In short: as §1

[9] = target: CRX (Homo sapiens, UniProt O43186 1-299); conditions: protein: recombinant; tags: N-terminal GST; dsDNA, one strand shown
In short: as §1

[10] = target: ETV1 (Homo sapiens, UniProt P50549 1-477); conditions: protein: recombinant; tags: N-terminal GST; dsDNA, one strand shown
In short: as §1

[11] = target: T6, ERF (Homo sapiens, UniProt P50548 1-548); conditions: protein: recombinant; tags: N-terminal GST; dsDNA, one strand shown
T6 sequence: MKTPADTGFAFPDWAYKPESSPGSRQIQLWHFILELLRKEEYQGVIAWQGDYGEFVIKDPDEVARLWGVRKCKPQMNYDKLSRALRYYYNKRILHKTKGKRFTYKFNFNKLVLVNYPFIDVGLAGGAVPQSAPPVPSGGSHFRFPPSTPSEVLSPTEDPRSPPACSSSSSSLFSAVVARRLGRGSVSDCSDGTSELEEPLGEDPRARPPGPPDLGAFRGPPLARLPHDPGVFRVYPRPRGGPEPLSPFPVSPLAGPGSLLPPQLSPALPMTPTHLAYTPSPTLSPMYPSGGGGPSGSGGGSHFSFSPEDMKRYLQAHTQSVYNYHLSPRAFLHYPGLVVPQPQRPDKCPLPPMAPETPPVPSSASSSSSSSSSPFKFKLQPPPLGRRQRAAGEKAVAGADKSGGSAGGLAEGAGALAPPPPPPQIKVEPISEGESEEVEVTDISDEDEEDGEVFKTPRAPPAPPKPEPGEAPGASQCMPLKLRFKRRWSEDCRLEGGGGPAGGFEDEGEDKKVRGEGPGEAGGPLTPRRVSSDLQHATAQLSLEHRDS
In short: as §1

[12] = target: T7, ETV3L (Homo sapiens, UniProt Q6ZN32 1-361); conditions: protein: recombinant; tags: N-terminal GST; dsDNA, one strand shown
T7 sequence: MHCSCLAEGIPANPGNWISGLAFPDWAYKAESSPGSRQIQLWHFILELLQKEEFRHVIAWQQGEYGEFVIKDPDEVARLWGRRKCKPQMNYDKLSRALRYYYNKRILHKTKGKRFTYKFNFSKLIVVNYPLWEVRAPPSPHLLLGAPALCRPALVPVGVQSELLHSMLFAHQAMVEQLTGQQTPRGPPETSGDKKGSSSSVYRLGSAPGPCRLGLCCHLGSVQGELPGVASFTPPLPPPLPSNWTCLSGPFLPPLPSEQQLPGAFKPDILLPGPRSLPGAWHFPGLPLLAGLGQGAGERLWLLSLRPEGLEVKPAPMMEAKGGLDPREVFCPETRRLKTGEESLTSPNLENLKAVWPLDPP
In short: as §1

[13] = target: T8, ETS2 (Homo sapiens, UniProt P15036 1-469); conditions: protein: recombinant; tags: N-terminal GST; dsDNA, one strand shown
T8 sequence: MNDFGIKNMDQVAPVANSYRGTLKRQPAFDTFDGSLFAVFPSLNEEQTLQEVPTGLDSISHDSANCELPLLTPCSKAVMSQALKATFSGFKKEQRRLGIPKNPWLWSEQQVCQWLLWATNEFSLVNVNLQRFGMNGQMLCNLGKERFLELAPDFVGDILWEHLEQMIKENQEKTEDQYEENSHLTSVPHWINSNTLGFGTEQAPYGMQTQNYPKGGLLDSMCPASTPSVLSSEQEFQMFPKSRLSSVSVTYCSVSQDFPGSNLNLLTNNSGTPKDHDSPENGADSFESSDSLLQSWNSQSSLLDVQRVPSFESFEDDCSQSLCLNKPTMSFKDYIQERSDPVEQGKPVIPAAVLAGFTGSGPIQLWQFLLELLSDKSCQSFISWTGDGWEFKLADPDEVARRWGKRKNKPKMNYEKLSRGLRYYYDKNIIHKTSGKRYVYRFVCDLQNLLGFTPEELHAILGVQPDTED
In short: as §1

[14] = target: T9, SPDEF (Homo sapiens, UniProt O95238 1-335); conditions: protein: recombinant; tags: N-terminal GST; dsDNA, one strand shown
T9 sequence: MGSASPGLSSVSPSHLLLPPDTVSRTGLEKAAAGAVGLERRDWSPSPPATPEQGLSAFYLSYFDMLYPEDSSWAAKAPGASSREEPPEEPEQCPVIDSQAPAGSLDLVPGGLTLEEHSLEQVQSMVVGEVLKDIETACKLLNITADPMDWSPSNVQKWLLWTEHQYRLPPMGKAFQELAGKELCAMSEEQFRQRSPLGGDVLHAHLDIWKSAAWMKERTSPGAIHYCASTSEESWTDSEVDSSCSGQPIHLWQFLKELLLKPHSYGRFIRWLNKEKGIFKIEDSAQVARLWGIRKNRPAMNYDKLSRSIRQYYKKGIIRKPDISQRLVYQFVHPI
In short: as §1

[15] = target: T10, ETV7 (Homo sapiens, UniProt Q9Y603 1-341); conditions: protein: recombinant; tags: N-terminal GST; dsDNA, one strand shown
T10 sequence: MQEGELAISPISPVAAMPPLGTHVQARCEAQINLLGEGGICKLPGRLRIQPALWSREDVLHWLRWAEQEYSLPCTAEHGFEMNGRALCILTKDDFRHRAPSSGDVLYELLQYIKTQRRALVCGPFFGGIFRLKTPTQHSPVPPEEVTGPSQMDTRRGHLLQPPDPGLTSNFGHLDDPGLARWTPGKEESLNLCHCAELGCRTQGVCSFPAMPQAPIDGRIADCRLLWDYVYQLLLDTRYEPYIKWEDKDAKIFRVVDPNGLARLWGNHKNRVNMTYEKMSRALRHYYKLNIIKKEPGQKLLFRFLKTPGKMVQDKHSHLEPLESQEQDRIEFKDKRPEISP
In short: as §1

[16] = target: T11, ELF5 (Homo sapiens, UniProt Q9UKW6-2 1-255); conditions: protein: recombinant; tags: N-terminal GST; dsDNA, one strand shown
T11 sequence: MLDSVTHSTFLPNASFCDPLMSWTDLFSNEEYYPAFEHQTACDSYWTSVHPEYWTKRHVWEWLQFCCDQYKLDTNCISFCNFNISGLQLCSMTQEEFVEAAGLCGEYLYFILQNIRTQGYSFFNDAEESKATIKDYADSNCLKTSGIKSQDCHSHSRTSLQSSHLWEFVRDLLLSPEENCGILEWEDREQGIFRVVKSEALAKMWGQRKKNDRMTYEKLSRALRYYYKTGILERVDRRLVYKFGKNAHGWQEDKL
In short: as §1

[17] = target: T12, ETV3 (Homo sapiens, UniProt P41162-2 1-143); conditions: protein: recombinant; tags: N-terminal GST; dsDNA, one strand shown
T12 sequence: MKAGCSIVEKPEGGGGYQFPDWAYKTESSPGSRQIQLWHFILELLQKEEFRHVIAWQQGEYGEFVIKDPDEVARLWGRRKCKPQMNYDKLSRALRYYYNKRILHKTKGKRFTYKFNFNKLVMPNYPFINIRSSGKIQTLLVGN
In short: as §1

[18] = target: ETV6 (Homo sapiens, UniProt P41212 1-452); conditions: protein: recombinant; tags: N-terminal GST; dsDNA, one strand shown
In short: as §1

CRX, sequence (O43186 whole entry): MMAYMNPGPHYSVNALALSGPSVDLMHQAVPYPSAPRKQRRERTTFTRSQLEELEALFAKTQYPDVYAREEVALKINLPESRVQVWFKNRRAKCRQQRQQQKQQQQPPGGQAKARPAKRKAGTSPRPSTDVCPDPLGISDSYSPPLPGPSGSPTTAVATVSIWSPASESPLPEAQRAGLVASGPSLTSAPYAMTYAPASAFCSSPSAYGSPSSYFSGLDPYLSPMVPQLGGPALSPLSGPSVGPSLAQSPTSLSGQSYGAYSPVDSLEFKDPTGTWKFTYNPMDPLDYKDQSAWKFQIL
ETV5, sequence (P41161 whole entry): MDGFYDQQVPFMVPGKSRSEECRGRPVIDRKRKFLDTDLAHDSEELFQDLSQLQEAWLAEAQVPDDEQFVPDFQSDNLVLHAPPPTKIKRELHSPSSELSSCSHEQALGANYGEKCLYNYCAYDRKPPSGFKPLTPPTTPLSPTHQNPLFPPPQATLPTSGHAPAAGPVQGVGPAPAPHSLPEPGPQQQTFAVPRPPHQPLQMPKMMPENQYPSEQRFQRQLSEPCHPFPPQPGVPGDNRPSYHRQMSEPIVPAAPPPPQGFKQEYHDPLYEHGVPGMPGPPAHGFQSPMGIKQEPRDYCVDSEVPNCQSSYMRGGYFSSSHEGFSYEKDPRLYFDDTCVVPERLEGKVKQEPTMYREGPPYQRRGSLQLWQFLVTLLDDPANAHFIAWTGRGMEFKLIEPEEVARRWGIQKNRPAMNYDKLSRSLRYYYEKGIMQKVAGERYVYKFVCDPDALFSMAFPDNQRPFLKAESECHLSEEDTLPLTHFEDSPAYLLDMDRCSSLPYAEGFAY
ETV6, sequence (P41212 whole entry): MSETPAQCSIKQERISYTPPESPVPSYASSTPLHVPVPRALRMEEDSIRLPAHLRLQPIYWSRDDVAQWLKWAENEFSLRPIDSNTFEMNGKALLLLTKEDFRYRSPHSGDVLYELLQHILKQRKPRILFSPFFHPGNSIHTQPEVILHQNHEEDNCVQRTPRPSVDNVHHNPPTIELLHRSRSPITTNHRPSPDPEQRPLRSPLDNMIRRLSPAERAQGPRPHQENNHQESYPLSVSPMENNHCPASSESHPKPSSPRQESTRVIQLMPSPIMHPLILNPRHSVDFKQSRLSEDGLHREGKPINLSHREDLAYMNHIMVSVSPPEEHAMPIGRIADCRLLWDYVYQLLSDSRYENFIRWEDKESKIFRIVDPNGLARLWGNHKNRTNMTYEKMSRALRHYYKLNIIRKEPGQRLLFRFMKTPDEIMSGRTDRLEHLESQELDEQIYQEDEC
ELF4, sequence (Q99607 whole entry): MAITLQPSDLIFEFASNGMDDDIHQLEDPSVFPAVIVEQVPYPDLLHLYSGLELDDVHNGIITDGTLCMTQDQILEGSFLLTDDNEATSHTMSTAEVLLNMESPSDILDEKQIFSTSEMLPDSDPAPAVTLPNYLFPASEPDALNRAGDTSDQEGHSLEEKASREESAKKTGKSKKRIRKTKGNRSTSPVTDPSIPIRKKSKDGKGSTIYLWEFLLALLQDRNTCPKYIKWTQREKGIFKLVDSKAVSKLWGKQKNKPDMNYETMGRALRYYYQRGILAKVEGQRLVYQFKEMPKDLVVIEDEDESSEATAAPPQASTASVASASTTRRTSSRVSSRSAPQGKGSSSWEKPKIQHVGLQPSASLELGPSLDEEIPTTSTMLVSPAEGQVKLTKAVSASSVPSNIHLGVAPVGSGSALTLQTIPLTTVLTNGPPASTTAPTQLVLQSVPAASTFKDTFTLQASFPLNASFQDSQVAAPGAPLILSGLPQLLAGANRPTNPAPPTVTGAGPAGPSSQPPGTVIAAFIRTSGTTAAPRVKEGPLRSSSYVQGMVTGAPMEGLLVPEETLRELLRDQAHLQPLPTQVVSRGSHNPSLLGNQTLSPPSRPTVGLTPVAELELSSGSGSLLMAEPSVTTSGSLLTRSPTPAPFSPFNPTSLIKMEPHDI
HSF1, sequence (Q00613 whole entry): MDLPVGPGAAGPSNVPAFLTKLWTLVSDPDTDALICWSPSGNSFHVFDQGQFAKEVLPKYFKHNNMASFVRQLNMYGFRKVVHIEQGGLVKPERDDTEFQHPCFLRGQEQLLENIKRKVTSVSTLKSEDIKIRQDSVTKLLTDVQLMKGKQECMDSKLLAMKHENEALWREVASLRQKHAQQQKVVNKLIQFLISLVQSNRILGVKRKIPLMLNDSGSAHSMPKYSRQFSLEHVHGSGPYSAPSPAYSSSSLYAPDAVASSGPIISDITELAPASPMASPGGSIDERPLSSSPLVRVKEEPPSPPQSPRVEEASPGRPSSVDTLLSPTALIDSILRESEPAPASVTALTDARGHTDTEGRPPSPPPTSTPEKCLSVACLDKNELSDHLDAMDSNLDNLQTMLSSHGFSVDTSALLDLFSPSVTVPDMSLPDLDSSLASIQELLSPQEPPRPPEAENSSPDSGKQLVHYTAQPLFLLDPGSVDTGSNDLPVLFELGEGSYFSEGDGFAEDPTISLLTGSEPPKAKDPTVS
ETV1, sequence (P50549 whole entry): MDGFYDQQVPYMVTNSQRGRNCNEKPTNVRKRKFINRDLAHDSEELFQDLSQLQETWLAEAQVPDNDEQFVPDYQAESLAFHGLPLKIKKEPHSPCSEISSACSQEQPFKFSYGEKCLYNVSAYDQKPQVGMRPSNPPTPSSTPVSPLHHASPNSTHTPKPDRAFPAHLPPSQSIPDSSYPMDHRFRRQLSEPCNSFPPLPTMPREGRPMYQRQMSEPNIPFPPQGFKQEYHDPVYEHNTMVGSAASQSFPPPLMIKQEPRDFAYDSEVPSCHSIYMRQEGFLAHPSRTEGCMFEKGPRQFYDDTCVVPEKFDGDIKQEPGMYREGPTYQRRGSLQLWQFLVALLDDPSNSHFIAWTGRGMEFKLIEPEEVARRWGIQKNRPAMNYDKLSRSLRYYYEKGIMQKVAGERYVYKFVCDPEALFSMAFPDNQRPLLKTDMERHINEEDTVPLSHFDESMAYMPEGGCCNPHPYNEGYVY

With TGGACT as the sequence, how does the binding signal [1] read?
Its binding signal is 1.32 fold enrichment (6-mer frequency, TF over GST control).

What about the binding signal [2] of the same sequence?
The binding signal was 1.33 fold enrichment (6-mer frequency, TF over GST control).

What about the binding signal [3] of the same sequence?
The binding signal was 1.18 fold enrichment (6-mer frequency, TF over GST control).

And the binding signal [4]?
The binding signal was 1.31 fold enrichment (6-mer frequency, TF over GST control).

And the binding signal [5]?
Its binding signal is 1.34 fold enrichment (6-mer frequency, TF over GST control).

And the binding signal [6]?
The binding signal was 1.25 fold enrichment (6-mer frequency, TF over GST control).

And the binding signal [7]?
Its binding signal is 1.27 fold enrichment (6-mer frequency, TF over GST control).

And the binding signal [8]?
The binding signal was 1.19 fold enrichment (6-mer frequency, TF over GST control).

And the binding signal [9]?
The binding signal was 1.06 fold enrichment (6-mer frequency, TF over GST control).

What about the binding signal [10] of the same sequence?
The binding signal was 1.33 fold enrichment (6-mer frequency, TF over GST control).

And the binding signal [11]?
Its binding signal is 1.25 fold enrichment (6-mer frequency, TF over GST control).

What about the binding signal [12] of the same sequence?
Its binding signal is 1.22 fold enrichment (6-mer frequency, TF over GST control).

And the binding signal [13]?
Its binding signal is 1.27 fold enrichment (6-mer frequency, TF over GST control).

And the binding signal [14]?
The binding signal was 1.2 fold enrichment (6-mer frequency, TF over GST control).

What about the binding signal [15] of the same sequence?
Its binding signal is 1.19 fold enrichment (6-mer frequency, TF over GST control).

What about the binding signal [16] of the same sequence?
The binding signal was 1.22 fold enrichment (6-mer frequency, TF over GST control).

What about the binding signal [17] of the same sequence?
The binding signal was 1.25 fold enrichment (6-mer frequency, TF over GST control).

What about the binding signal [18] of the same sequence?
The binding signal was 1.28 fold enrichment (6-mer frequency, TF over GST control).
